# Compounds without any hit were thinned out: in the full panel of roughly 83,000, 20% have a hit.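 Compound tested at a single concentration for 48 hours in 96-well plates; a percent growth value below 10 was scored as active.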 Activity calls are given as the source filed them.
# Test system: A549/ATCC NSCLC
# Test: NCI-60 one-dose screen, 48 h (100 = growth as untreated, 0 = no growth, -100 = all killed)
# Conditions: 10 µM
row,SMILES,growth
1,COCCOC(=O)NC(=O)Nc1ccc(C(=O)c2ccc(Cl)cc2)cc1,41.8% (inactive)
2,Cc1cnc(C=O)c2cccc([N+](=O)[O-])c12,104% (inactive)
3,COc1ccc(-c2nc(SCC(=O)c3ccc(Br)cc3)[nH]c(=O)c2C#N)cc1,99.6% (inactive)
4,COc1cccc2c1C(=O)c1c(O)c3c(c(O)c1C2=O)C[C@@](O)(C(=O)COC(=O)c1ccccc1)C[C@@H]3OC1CC(N)C(O)C(C)O1 (stereo partly specified),-85.1% (active)
5,Fc1ccc2[nH]c3c(NCCCN4CCOCC4)ncnc3c2c1,54.5% (inactive)
6,CC(C)c1[nH]nc2c(NCc3ccc(-c4ccccn4)cc3)nc(SCCN)nc12,6.81% (active)
7,COc1ccc(NC(=O)CCn2cnc3c(cc(-c4ccccc4)n3-c3ccccc3)c2=O)cc1,85.8% (inactive)
8,CNC(=O)c1cc(Oc2ccc(NC(=O)Nc3ccc(Cl)c(OC4CCCCC4)c3)c(F)c2)ccn1,26.6% (inactive)
9,CCCCCCCCCCCCCCCCn1cc[n+](C)c1,-50.9% (active)
10,O=C1/C(=C/c2cccs2)CCC/C1=C\c1cccs1,88.4% (inactive)
11,COC(=O)C1(C(=O)OC)C2C(=O)C3C(C21)C3(C(=O)OC(C)(C)C)C(=O)OC(C)(C)C (stereo unspecified),109% (inactive)
12,COc1ccc(Cn2cc3c(c2-c2ccccc2)CC(C)(C)c2cnoc2-3)cc1,49.6% (inactive)
13,CC(C)C[C@H](NC(=O)Cn1ccc2ccccc2c1=O)B(O)O,84.9% (inactive)
14,Cc1cc(Nc2cccc(F)c2)nc(NCc2ccccc2)n1,16.2% (inactive)
15,O=C(/C=C/c1ccc(Cl)cc1)c1ccc(Br)cc1,102% (inactive)
16,Cc1cc2cc3c(=O)[nH]c(=O)cc-3n(CC(O)C(O)C(O)CO)c2cc1C (stereo unspecified),97.8% (inactive)
17,N#Cc1cnc2ccc(NCc3cnc[nH]3)cc2c1Nc1ccc(F)c(Cl)c1,70.9% (inactive)
18,Cn1c(=O)c2[nH]c(C(O)c3ccc(Cl)cc3)nc2n(C)c1=O (stereo unspecified),96.3% (inactive)
19,Cc1ccc(S(=O)(=O)Nc2cccc3[nH]c(C(F)(F)F)nc23)cc1,24% (inactive)

row,SMILES,growth
1,CCCCCCCOc1cccc(/C=C2/C(=O)N=C3SCCCN32)c1,94.9% (inactive)
2,Cc1ccc(C)c(S(=O)(=O)NC2c3ccccc3Oc3ccccc32)c1,96.7% (inactive)
3,Nc1nc2c(nnn2C2CC(O)C(CO)O2)c(=O)[nH]1 (stereo unspecified),76.2% (inactive)
4,Cc1nc2cc(-n3c(-c4ccc(F)cc4)nc4ccccc4c3=O)ccc2n1Cc1ccccc1,-25.4% (active)
5,CCN(CCCNC(=O)Cc1cc(=O)oc2cc(N(C)C)ccc12)CCNc1ccnc2cc(Cl)ccc12,93.4% (inactive)
6,COc1cc(-c2nc3ccccc3[nH]2)ccc1OCC(=O)N=Nc1c(O)[nH]c2ccccc12,105% (inactive)
7,O=C(OCc1ncc(-c2ccc(C(F)(F)F)cc2)c(NC2CCCCCC2)n1)c1c(F)c(F)c(F)c(F)c1F,48.9% (inactive)
8,COc1cc(C2=Nc3c/c(=C\c4c(O)[nH]c5ccc(Cl)cc45)ccc3=N2)cc(OC)c1OC,56.5% (inactive)
9,COc1ccc(OC)c([N+](=O)[O-])c1C=O,101% (inactive)
10,COc1ccc(-c2nnc(COc3ccc(NC(=O)Nc4cccc(C(F)(F)F)c4)cc3F)o2)cc1,57.8% (inactive)
11,COc1ccc(C(=O)n2nc(CC(=O)NCc3ccccc3)nc2N)cc1,109% (inactive)
12,NC1CCC(Nc2nc(NCc3ccc(-c4ccccc4O)nc3)c3ncn(C4CCCC4)c3n2)CC1 (stereo unspecified),-25.2% (active)
13,COc1ccc(CSc2nc3cc(OC)c(OC)cc3c(=O)n2-c2ccc(OC)cc2OC)cc1,80.8% (inactive)
14,CCCCCCN=C(N)CCCCCCCCCCC(N)=NCCCCCC,33.7% (inactive)
15,O=C(COCc1c(-c2ccccc2)no[n+]1[O-])Nc1nc(-c2ccc(Cl)cc2)cs1,105% (inactive)
16,O=[N+]([O-])c1ccc2c(c1)Cc1cc(I)ccc1-2,94.7% (inactive)
17,CN(C)CCCN(Cc1ccccc1O)C(=S)Nc1ccc(Cl)cc1,98.1% (inactive)
18,CS(=O)(=O)Nc1ccc(Nc2c3ccccc3nc3cc(Cl)ccc23)cc1,9.01% (active)
19,COc1ccc(/C=C2\CCC3C(CCCC34OCCO4)C2=O)cc1 (stereo unspecified),89.7% (inactive)

# Test system: 786-0 renal
# Test: as above
# Conditions: 10 µM
row,SMILES,growth
1,COCCOC(=O)NC(=O)Nc1ccc(C(=O)c2ccc(Cl)cc2)cc1,47% (inactive)
2,Cc1cnc(C=O)c2cccc([N+](=O)[O-])c12,99.7% (inactive)
3,COc1ccc(-c2nc(SCC(=O)c3ccc(Br)cc3)[nH]c(=O)c2C#N)cc1,89.9% (inactive)
4,COc1cccc2c1C(=O)c1c(O)c3c(c(O)c1C2=O)C[C@@](O)(C(=O)COC(=O)c1ccccc1)C[C@@H]3OC1CC(N)C(O)C(C)O1 (stereo partly specified),-83.9% (active)
5,Fc1ccc2[nH]c3c(NCCCN4CCOCC4)ncnc3c2c1,24.1% (inactive)
6,CC(C)c1[nH]nc2c(NCc3ccc(-c4ccccn4)cc3)nc(SCCN)nc12,6.26% (active)
7,COc1ccc(NC(=O)CCn2cnc3c(cc(-c4ccccc4)n3-c3ccccc3)c2=O)cc1,88.7% (inactive)
8,CNC(=O)c1cc(Oc2ccc(NC(=O)Nc3ccc(Cl)c(OC4CCCCC4)c3)c(F)c2)ccn1,90.4% (inactive)
9,CCCCCCCCCCCCCCCCn1cc[n+](C)c1,-90.4% (active)
10,O=C1/C(=C/c2cccs2)CCC/C1=C\c1cccs1,108% (inactive)
11,COC(=O)C1(C(=O)OC)C2C(=O)C3C(C21)C3(C(=O)OC(C)(C)C)C(=O)OC(C)(C)C (stereo unspecified),102% (inactive)
12,COc1ccc(Cn2cc3c(c2-c2ccccc2)CC(C)(C)c2cnoc2-3)cc1,35.4% (inactive)
13,CC(C)C[C@H](NC(=O)Cn1ccc2ccccc2c1=O)B(O)O,70.3% (inactive)
14,Cc1cc(Nc2cccc(F)c2)nc(NCc2ccccc2)n1,45.7% (inactive)
15,O=C(/C=C/c1ccc(Cl)cc1)c1ccc(Br)cc1,81.1% (inactive)
16,Cc1cc2cc3c(=O)[nH]c(=O)cc-3n(CC(O)C(O)C(O)CO)c2cc1C (stereo unspecified),103% (inactive)
17,N#Cc1cnc2ccc(NCc3cnc[nH]3)cc2c1Nc1ccc(F)c(Cl)c1,65.7% (inactive)
18,Cn1c(=O)c2[nH]c(C(O)c3ccc(Cl)cc3)nc2n(C)c1=O (stereo unspecified),98.6% (inactive)
19,Cc1ccc(S(=O)(=O)Nc2cccc3[nH]c(C(F)(F)F)nc23)cc1,47.7% (inactive)

row,SMILES,growth
1,CCCCCCCOc1cccc(/C=C2/C(=O)N=C3SCCCN32)c1,80.4% (inactive)
2,Cc1ccc(C)c(S(=O)(=O)NC2c3ccccc3Oc3ccccc32)c1,88% (inactive)
3,Nc1nc2c(nnn2C2CC(O)C(CO)O2)c(=O)[nH]1 (stereo unspecified),50.7% (inactive)
4,Cc1nc2cc(-n3c(-c4ccc(F)cc4)nc4ccccc4c3=O)ccc2n1Cc1ccccc1,7.98% (active)
5,CCN(CCCNC(=O)Cc1cc(=O)oc2cc(N(C)C)ccc12)CCNc1ccnc2cc(Cl)ccc12,86.3% (inactive)
6,COc1cc(-c2nc3ccccc3[nH]2)ccc1OCC(=O)N=Nc1c(O)[nH]c2ccccc12,97.8% (inactive)
7,O=C(OCc1ncc(-c2ccc(C(F)(F)F)cc2)c(NC2CCCCCC2)n1)c1c(F)c(F)c(F)c(F)c1F,74.3% (inactive)
8,COc1cc(C2=Nc3c/c(=C\c4c(O)[nH]c5ccc(Cl)cc45)ccc3=N2)cc(OC)c1OC,-6.36% (active)
9,COc1ccc(OC)c([N+](=O)[O-])c1C=O,110% (inactive)
10,COc1ccc(-c2nnc(COc3ccc(NC(=O)Nc4cccc(C(F)(F)F)c4)cc3F)o2)cc1,78.9% (inactive)
11,COc1ccc(C(=O)n2nc(CC(=O)NCc3ccccc3)nc2N)cc1,97% (inactive)
12,NC1CCC(Nc2nc(NCc3ccc(-c4ccccc4O)nc3)c3ncn(C4CCCC4)c3n2)CC1 (stereo unspecified),-38.3% (active)
13,COc1ccc(CSc2nc3cc(OC)c(OC)cc3c(=O)n2-c2ccc(OC)cc2OC)cc1,95.7% (inactive)
14,CCCCCCN=C(N)CCCCCCCCCCC(N)=NCCCCCC,37% (inactive)
15,O=C(COCc1c(-c2ccccc2)no[n+]1[O-])Nc1nc(-c2ccc(Cl)cc2)cs1,120% (inactive)
16,O=[N+]([O-])c1ccc2c(c1)Cc1cc(I)ccc1-2,90% (inactive)
17,CN(C)CCCN(Cc1ccccc1O)C(=S)Nc1ccc(Cl)cc1,107% (inactive)
18,CS(=O)(=O)Nc1ccc(Nc2c3ccccc3nc3cc(Cl)ccc23)cc1,19.6% (inactive)
19,COc1ccc(/C=C2\CCC3C(CCCC34OCCO4)C2=O)cc1 (stereo unspecified),96.2% (inactive)

# Reference: PubChem BioAssay (NCI)
